Data from the supplement of paper PMC11732987, “Enantioselective OTUD7B fragment discovery through chemoproteomics screening and high-throughput optimisation” (Communications Chemistry, 2025).

Legend:
Test in all cases: log2 ratio of Biotin-Ahx-Ub-VS probe labelling (fragment/DMSO); higher = less target engagement (more negative = stronger competition), active = hit call of the paper (q ≤ 0.05, log2 ratio ≤ -1)
Details in all cases: compound concentration: 200 uM; treatment time: 3 h
[1] = target: T1, USP19 (UniProt O94966)
T1 sequence (whole entry): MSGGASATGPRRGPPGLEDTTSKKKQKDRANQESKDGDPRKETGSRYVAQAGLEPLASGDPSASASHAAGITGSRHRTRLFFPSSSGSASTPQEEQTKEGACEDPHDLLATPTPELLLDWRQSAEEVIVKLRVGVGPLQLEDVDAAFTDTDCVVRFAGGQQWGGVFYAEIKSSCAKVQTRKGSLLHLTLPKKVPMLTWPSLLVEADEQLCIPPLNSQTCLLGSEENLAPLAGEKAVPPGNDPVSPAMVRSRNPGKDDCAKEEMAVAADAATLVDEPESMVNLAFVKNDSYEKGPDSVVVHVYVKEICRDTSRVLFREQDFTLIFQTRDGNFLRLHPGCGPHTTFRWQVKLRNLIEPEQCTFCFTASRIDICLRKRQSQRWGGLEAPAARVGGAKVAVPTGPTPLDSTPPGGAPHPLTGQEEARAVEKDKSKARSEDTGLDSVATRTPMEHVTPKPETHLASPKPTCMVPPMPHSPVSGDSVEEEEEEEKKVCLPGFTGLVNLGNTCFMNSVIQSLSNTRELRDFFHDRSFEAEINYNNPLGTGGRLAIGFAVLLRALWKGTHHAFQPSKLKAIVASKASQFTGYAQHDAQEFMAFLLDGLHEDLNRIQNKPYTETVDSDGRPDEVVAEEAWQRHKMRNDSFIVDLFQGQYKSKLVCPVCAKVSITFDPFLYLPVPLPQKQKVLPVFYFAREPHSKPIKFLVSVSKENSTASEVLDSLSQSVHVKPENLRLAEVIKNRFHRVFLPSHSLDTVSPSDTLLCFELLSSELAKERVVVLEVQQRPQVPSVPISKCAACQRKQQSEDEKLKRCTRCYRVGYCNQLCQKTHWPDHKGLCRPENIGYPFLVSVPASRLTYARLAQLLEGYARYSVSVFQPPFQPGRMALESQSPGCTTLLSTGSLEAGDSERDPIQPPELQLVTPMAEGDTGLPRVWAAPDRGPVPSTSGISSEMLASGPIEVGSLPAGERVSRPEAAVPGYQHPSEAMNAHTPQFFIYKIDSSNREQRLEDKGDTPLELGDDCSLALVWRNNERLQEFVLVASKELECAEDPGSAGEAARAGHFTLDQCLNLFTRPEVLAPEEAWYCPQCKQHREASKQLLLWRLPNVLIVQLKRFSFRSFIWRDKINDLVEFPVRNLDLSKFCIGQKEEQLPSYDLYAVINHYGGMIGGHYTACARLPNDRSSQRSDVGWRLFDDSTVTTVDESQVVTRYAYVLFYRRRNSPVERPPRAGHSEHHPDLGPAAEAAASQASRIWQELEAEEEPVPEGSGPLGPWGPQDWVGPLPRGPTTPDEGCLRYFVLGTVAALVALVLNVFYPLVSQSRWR
Outline: (§1)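 Global-median-normalised Spectronaut label-free quantities were compared by unpaired t-test, and values are average log2 ratios of fragment over vehicle. Only proteins with ≥2 unique peptides were used. HEK293T lysate (495 µg per sample) was treated in triplicate with fragment at 200 µM or vehicle for 3 h and then with Biotin-Ahx-Ub-VS at 0.5 µM final for 1 h. Labelled DUBs were then NeutrAvidin-enriched, digested with LysC and trypsin, and run by diaPASEF LC-MS/MS.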

[2] = target: T2, USP22 (UniProt Q9UPT9)
T2 sequence (whole entry): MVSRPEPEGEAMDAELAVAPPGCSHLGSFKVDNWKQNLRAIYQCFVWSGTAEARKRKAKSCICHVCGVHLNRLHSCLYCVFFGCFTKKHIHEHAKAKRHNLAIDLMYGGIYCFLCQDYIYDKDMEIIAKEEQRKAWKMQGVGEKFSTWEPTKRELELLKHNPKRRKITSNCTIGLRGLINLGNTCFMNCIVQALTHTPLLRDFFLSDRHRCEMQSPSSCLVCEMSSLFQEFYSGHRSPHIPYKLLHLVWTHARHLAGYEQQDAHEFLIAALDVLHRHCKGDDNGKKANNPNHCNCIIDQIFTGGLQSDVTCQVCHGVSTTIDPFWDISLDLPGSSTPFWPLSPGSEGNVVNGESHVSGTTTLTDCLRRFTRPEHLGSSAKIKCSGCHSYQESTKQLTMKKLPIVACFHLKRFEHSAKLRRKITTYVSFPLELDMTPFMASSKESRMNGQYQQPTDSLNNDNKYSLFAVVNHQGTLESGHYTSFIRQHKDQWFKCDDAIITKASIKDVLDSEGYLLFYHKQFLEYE
Outline: as §1

[3] = target: USP24 (UniProt Q9UPU5)
Outline: as §1

[4] = target: T3, USP25 (UniProt Q9UHP3)
T3 sequence (whole entry): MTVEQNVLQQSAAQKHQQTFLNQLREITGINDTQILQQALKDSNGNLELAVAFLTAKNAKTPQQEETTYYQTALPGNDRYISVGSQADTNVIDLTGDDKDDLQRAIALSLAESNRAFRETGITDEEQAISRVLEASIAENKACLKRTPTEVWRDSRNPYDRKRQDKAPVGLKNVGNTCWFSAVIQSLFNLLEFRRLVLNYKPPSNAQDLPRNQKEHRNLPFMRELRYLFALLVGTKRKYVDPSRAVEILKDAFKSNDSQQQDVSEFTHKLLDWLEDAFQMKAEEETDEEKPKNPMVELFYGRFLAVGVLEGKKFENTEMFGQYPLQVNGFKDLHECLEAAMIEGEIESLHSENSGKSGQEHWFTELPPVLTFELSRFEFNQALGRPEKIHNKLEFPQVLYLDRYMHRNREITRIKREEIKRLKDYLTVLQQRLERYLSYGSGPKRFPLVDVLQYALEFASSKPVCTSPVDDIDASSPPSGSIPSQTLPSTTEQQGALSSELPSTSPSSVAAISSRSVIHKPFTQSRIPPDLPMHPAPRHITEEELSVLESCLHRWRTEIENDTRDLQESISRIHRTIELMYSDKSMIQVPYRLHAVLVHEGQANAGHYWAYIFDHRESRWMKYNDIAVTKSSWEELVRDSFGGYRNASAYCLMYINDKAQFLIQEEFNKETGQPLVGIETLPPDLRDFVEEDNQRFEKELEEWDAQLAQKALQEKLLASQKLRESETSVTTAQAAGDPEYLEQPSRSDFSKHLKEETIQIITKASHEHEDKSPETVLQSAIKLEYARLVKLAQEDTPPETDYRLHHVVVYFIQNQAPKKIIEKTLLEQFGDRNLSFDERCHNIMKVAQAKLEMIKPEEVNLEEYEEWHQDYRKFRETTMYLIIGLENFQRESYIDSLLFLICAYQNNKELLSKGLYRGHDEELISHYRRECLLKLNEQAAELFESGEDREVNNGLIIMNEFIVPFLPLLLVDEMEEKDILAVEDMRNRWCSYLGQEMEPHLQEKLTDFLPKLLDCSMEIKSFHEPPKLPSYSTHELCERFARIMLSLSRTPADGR
Outline: as §1

[5] = target: T4, USP28 (UniProt Q96RU2)
T4 sequence (whole entry): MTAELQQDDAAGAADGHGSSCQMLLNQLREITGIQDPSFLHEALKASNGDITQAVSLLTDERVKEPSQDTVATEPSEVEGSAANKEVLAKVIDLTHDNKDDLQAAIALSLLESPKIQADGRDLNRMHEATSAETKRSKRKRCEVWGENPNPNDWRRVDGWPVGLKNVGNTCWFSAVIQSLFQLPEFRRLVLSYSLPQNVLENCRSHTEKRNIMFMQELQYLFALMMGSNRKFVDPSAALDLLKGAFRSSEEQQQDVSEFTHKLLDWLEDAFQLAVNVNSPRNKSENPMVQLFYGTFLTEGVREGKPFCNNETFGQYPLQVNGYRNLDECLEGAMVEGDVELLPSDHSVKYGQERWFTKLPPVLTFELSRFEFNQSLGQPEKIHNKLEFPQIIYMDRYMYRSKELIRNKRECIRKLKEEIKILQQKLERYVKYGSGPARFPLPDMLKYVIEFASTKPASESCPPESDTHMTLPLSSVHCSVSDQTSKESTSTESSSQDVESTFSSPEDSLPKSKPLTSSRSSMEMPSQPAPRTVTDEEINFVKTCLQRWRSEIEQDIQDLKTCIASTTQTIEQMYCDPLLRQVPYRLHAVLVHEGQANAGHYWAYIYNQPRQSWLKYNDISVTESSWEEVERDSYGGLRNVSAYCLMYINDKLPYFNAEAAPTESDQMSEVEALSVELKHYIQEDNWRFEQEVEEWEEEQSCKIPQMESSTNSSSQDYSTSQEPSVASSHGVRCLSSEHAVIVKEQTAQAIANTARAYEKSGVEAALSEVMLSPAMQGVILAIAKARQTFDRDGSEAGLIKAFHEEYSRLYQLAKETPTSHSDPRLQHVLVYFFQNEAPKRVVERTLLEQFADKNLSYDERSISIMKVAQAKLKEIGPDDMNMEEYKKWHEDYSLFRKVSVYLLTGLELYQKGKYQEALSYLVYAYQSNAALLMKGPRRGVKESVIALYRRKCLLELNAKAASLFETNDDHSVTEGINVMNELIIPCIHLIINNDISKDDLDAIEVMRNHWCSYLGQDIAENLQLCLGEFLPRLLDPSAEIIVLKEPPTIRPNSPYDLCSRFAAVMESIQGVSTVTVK
Outline: as §1

Measured: log2 ratio of Biotin-Ahx-Ub-VS probe labelling

USP24, sequence (Q9UPU5 whole entry): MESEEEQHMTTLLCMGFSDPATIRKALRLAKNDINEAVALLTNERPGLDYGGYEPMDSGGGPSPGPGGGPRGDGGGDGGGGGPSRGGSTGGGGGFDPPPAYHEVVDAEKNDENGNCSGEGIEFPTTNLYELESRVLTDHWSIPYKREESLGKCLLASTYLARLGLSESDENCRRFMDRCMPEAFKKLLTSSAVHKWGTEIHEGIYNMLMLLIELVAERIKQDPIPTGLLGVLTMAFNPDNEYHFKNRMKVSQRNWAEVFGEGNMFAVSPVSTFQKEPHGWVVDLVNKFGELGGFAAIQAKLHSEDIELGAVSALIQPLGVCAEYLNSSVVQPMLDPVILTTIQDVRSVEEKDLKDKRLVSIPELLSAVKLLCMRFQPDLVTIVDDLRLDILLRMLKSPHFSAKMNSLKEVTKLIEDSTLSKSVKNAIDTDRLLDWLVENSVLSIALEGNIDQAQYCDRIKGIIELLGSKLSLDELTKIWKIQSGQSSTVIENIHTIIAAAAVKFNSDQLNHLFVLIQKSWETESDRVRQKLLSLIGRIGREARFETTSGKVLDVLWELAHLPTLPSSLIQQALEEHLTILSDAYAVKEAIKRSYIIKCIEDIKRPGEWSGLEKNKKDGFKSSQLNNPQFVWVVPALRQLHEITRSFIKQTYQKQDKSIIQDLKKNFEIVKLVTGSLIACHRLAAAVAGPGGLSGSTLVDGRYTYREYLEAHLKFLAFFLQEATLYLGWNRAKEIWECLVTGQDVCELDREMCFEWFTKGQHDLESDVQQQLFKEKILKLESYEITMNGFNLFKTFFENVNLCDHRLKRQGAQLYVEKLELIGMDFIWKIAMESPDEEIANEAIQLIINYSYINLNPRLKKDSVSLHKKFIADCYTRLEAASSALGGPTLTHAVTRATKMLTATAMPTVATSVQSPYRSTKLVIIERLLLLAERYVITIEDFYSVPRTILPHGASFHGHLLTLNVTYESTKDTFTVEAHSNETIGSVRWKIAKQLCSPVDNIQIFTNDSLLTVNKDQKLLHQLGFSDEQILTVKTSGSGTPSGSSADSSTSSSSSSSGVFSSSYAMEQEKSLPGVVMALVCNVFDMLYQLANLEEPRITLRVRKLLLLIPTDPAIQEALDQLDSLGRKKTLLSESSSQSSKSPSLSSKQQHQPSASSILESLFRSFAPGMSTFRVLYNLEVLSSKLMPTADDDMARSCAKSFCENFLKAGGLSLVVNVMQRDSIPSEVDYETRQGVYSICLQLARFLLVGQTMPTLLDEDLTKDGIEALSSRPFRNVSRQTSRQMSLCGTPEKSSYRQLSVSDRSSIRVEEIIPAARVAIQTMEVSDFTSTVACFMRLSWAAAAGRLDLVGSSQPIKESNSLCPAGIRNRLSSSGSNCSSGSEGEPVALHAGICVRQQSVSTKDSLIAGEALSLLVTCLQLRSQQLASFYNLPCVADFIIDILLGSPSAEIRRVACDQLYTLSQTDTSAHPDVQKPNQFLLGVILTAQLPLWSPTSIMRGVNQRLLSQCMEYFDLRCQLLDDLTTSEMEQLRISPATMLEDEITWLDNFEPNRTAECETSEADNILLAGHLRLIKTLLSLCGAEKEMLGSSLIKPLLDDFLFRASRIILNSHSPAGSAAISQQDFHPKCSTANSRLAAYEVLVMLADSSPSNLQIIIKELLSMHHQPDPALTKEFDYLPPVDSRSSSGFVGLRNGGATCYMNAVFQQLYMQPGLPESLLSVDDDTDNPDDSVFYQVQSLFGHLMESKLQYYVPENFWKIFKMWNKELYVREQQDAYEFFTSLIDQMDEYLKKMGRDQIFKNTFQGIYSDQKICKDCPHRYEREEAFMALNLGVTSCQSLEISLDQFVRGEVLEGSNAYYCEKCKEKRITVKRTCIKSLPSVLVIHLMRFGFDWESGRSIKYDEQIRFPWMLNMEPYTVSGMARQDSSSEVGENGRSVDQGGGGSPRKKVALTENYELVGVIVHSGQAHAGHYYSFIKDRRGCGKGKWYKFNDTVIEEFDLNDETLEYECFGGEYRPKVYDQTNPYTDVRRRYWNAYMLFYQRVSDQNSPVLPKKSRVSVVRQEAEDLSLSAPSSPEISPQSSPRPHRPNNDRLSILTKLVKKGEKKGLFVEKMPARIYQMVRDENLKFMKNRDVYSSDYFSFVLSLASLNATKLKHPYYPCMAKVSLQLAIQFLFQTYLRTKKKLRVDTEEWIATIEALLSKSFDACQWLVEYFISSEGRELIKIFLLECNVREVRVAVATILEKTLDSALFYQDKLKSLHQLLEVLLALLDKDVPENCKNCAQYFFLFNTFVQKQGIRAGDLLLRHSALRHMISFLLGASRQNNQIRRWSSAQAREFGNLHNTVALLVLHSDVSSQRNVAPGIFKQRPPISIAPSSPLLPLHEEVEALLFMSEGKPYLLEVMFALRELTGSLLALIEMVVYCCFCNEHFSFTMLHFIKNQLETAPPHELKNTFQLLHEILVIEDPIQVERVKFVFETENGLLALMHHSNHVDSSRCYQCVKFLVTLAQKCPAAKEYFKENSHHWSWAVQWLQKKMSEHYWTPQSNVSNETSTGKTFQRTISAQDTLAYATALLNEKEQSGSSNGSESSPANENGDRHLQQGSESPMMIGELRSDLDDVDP

CC(NC(=O)CCl)c1cccc2ccccc12 (stereo not given)
inactive: [1] -0.242 | [2] -0.925 | [3] -0.343 | [4] -0.33 | [5] -0.501
